Sampled rows, rich in hits. Any-hit rate of the full collection: about 3.1%.
Anthrax LF prot – blocks Bacillus anthracis lethal factor protease; P15917; multiplex microsphere protease cleavage assay, LF; inhibition, % at 10 µM; 360,000 compounds, 0.12% hits; AID 588501; also: plate controls were buffer without enzyme for full effect and enzyme alone for no effect
Target sequence (P15917 whole entry, looked up): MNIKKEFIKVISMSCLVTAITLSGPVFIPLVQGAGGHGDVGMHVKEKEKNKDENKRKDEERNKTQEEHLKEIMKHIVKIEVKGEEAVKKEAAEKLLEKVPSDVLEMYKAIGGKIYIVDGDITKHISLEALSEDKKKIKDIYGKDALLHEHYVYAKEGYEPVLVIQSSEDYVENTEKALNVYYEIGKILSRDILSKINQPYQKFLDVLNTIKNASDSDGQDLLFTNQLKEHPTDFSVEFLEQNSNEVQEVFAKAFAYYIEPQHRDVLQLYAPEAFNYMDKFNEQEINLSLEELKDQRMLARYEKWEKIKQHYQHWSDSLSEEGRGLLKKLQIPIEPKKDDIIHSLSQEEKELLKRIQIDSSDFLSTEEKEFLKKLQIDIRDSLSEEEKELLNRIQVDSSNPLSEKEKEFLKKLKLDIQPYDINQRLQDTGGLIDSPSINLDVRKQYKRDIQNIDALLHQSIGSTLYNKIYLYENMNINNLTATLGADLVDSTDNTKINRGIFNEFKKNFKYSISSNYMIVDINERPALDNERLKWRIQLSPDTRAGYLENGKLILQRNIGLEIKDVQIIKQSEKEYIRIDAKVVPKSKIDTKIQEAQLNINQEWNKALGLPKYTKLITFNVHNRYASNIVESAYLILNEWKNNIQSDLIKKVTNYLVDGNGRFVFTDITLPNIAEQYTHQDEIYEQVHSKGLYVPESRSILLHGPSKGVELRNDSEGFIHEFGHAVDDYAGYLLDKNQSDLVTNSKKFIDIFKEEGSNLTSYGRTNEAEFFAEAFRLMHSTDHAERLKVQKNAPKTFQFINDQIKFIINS
PriA SSB inh – K. pneumoniae PriA-SSBct interaction inhibition; AlphaScreen SSBct-PriA binding, biotinylated peptide; inhibition, % at 33 µM; 430,000 compounds, 0.6% hits; in the data active = inhibition mostly above about 37%, no sharp cut-off; inactive = mostly below about 20%;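 also: plate controls were negative control peptide for no effect and reference peptide for full effect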
BoNT-F LC inh – BoNT F light chain protease inhibition | Multiplex microsphere protease cleavage assay, flow cytometry | inhibition, % at 10 µM | 360,000 compounds, 0.22% hits | AID 588497; in the data active = inhibition above about 35%, passing the limit was not always enough; inconclusive = no clear call, values can overlap the other calls; also: plate controls were buffer without enzyme for full effect and enzyme alone for no effect
Autofluor counter – compound fluorescence in toxin protease inhibitor counterscreen | compound autofluorescence counterscreen, microsphere flow cytometry; stronger effect = higher value | fluorescence intensity (test concentration not listed) | 360,000 compounds, 3.1% hits; in the data active = fluorescence intensity above about 16000; inconclusive = no clear call, values can overlap the other calls
BoNT A protease – inhibitors of Botulinum neurotoxin A light chain protease; multiplex microsphere protease substrate cleavage, flow cytometry; inhibition, % at 10 µM; 360,000 compounds, 0.17% hits; AID 588499; also: plate controls were buffer without enzyme for full effect and enzyme alone for no effect
An asterisk follows results filed as active; ? = inconclusive; nt = no result shown. Rule as the data show it, unless noted: active = inhibition above about 30%; inconclusive = no clear call, values can overlap the other calls; inactive = below that.

SMILES | Anthrax LF prot | PriA SSB inh | BoNT-F LC inh | Autofluor counter | BoNT A protease
Cc1nnc(N/N=C/c2cc([N+](=O)[O-])c(N3CCC(C)CC3)cc2N2CCC(C)CC2)n1N | 3 | nt | -16 | 8837 | -1
COc1ccc(C(N)C(=O)O)cc1 (stereo unspecified) | nt | 6 | nt | nt | nt
CCCCC(CC)C1OCC(CN2CCCC2)O1 (stereo unspecified) | -3 | -10 | 11 | 19353* | ?
Cc1ccc(-c2cc(NC(=O)CSc3n[nH]c(N)n3)n(-c3ccccc3)n2)cc1 | -4 | 6 | 4 | 4856 | 0
C=CCn1c(N)c(C(=O)OCC)sc1=S | 4 | 1 | -14 | 9816 | -1
CCOC(=O)C1CCN(c2c(NCCCN(CC)c3ccccc3)c(=O)c2=O)CC1 | 0 | -4 | -1 | 21430* | ?
COc1ccc2nc(-c3cccc(NC(=O)COc4ccc(C(C)=O)cc4OC)c3)cn2n1 | nt | -5 | nt | nt | nt
C=CCNc1nc(-c2ccccc2)nc(-n2ccnc2)n1 | 0 | -3 | 8 | 18305* | 5
O=C(CSc1nnc2n(C3CCCCC3)c(=O)c3ccccc3n12)OC1CCCCC1 | 0 | -9 | -4 | 19972* | -2
CCCCOC(=O)C1=C(C)Nc2ncnn2C1c1ccc(OC)c(OC)c1OC (stereo unspecified) | -2 | 0 | -3 | 23980* | -2
O=C(Nc1cccnc1)Nc1c[nH]c2ccccc12 | nt | 5 | nt | nt | nt
O=C(CCCCCn1c(=S)[nH]c2ccccc2c1=O)NCc1ccc2c(c1)OCO2 | -2 | -18 | -4 | 23096* | -3
N#Cc1c(N=Cc2cccs2)sc2c1CCCC2 | nt | 38* | nt | nt | nt
COc1cc(C(=O)Nc2ccc(N3CCCC3=O)cc2)cc(OC)c1OC | nt | -11 | nt | nt | nt
Cc1nc2c(C(=O)O)cnn2c(C)c1Cc1ccccc1F | -13 | -3 | 8 | 19848* | ?
COc1ccc(S(=O)(=O)N2CCCC(C(=O)Nc3nnc(-c4ccn(C)n4)o3)C2)cc1 (stereo unspecified) | nt | 18 | nt | nt | nt
O=C(NNc1ncc(C(F)(F)F)cc1Cl)c1ccc(Cl)c(Cl)c1 | nt | 3 | nt | nt | nt
CC(=O)c1ccc(NC(=O)COC(=O)C2CC3C=CC2C3)cc1 (stereo unspecified) | -4 | -6 | 3 | 2986 | 0
CN(C)c1cncc(O[C@H]2CCN(C(=O)c3ccsc3)C2)n1 | nt | -4 | nt | nt | nt
Cc1ccc(OCc2nc(-c3ccccc3)no2)c(C)c1 | nt | -96 | nt | nt | nt
COc1ccc(-n2c(C)nc3ccc(NC(=O)CC4CCCC4)cc3c2=O)cc1 | nt | -21 | nt | nt | nt
Cc1ccc2[nH]c(=O)c(CN(CCCN3CCOCC3)C(=O)NC3CCCCC3)cc2c1 | -1 | -12 | -2 | 22874* | ?
COCc1nnc(NC(=O)c2ccc(S(=O)(=O)N3CCOCC3)cc2)o1 | 1 | -12 | -5 | 5720 | 0
O=C(c1cccs1)n1nc(-c2ccc(Cl)cc2)nc1NCc1ccco1 | 4 | -20 | -10 | 6121 | 0
O=C(Cc1ccc(NS(=O)(=O)c2ccccc2F)cc1)NCc1cccs1 | nt | -4 | nt | nt | nt
SMILES | Anthrax LF prot | PriA SSB inh | BoNT-F LC inh | Autofluor counter | BoNT A protease
COc1ccc(-c2nnc(N)s2)cc1 | -6 | -18 | -5 | 23923* | -1
Cc1cc(C=NNC(=O)CC(=O)NC2CCCCC2)c(C)n1-c1cccc(Cl)c1Cl | nt | 20 | nt | nt | nt
COc1cccc(CNc2ccc(Br)cn2)c1O | -1 | -1 | -6 | 24305* | ?
CC(=O)c1cccc(NC(=O)Nc2cnn(Cc3ccc(Cl)cc3Cl)c2)c1 | -2 | 3 | -4 | 22775* | -1
CCn1c(COc2cccc(C)c2)nnc1SCC(=O)CC(=O)Nc1ccccc1OC | ? | -13 | -6 | ? | 0
O=C(NC1CCCCC1)c1ccc(Br)o1 | -2 | -4 | 11 | 4503 | 1
COc1ccc(-n2c(O)c(C(C)=NCC3CCCO3)c(=O)[nH]c2=O)cc1 (stereo unspecified) | -9 | -15 | 7 | 4409 | 0
Cc1cc2ccccc2n1CCNC(=O)c1cccs1 | -97 | 17 | -136 | 1143 | 79*
COc1cc(C(=O)NCCC2=CCCCC2)cc(OC)c1OC | 0 | -20 | 4 | 22928* | 1
COc1ccc(-n2ccn3c(C)nnc3c2=O)cc1Cl | nt | -7 | nt | nt | nt
C=CCn1c(=C(C#N)C(=O)NCC2CCCO2)sc(=Cc2ccccn2)c1=O (stereo unspecified) | nt | 4 | nt | nt | nt
Cc1ccc(NC(=O)C(=O)NCC2CCN(C(C)C)CC2)cc1F | nt | -2 | nt | nt | nt
COc1ccc(C2SCC(=O)Nc3c2c(=O)[nH]n3C2CCCCCC2)cc1OC (stereo unspecified) | -9 | -10 | 3 | 18575* | ?
O=C(CSc1ncc(-c2ccc(Cl)c(Cl)c2)n1-c1cccc(C(F)(F)F)c1)N1CCc2ccccc21 | nt | -11 | nt | nt | nt
CCOCCCNC(=O)c1cc(C)nn1-c1ccccc1 | -9 | -2 | -10 | 5805 | -1
CC(=O)Nc1ccc(Oc2cnc3ccccc3n2)cc1 | 0 | -3 | 1 | 24151* | 0
CCC(C(=O)Nc1nc(-c2ccccn2)cs1)c1ccccc1 (stereo unspecified) | nt | 100* | nt | nt | nt
O=C(CCCn1cccc1)NCc1ccc(F)cc1 | nt | 8 | nt | nt | nt
CCOc1ccc(S(=O)(=O)N2CCN(c3cccc(Cl)c3)CC2)c2ccccc12 | nt | -5 | nt | nt | nt
O=C(Nc1ccc2c(c1)OCO2)N1CCO[C@H](c2cccnc2)C1 | nt | -10 | nt | nt | nt
Cc1cc2c(n1-c1ccc(Cl)cc1)CC(C)(C)CC2=O | -7 | 9 | -6 | 19623* | -1
CCc1nc(SCC(=O)NCCc2ccccc2)c2oc3ccccc3c2n1 | 3 | 6 | -15 | 10100 | 0
Nc1ccc(/C=C/c2ccccc2)cc1 | nt | 40* | nt | nt | nt
CCCCn1c(O)c(C(C)=Nc2cccc(C(=O)O)c2)c(=O)[nH]c1=O | 0 | -10 | 0 | 21668* | ?
O=C(Nc1ccc(N2CCN(C(=O)C3CCCO3)CC2)nn1)c1ccccc1 (stereo unspecified) | nt | 3 | nt | nt | nt
SMILES | Anthrax LF prot | PriA SSB inh | BoNT-F LC inh | Autofluor counter | BoNT A protease
CCSC1=C(C#N)C(c2cccs2)C(C(=O)OC)=C(C)N1 (stereo unspecified) | 0 | -5 | 4 | 22477* | ?
CC(C)NC(=O)c1sc2nc(-c3cccs3)cc(-c3cccs3)c2c1N | nt | -13 | nt | nt | nt
Cc1cc2ncn(-c3ncnc4scc(-c5ccccc5)c34)c2cc1C | 0 | 3 | -5 | 24244* | ?
O=C(COC(=O)c1cc(=O)[nH]c2ccccc12)c1ccc(Cl)cc1Cl | nt | -10 | nt | nt | nt
COc1ccc(Cc2nnc3sc(/C=C/c4cccc(C(F)(F)F)c4)nn23)cc1 | nt | -10 | nt | nt | nt
COc1ccc(OC)c(N)c1 | -18 | 74* | -88 | 2798 | 0
O=C(Nc1cccc(C(F)(F)F)c1)c1ccco1 | -4 | -13 | -4 | 23988* | -3
OCCN1CCN(CC(O)COc2ccc3c(c2)OCO3)CC1 (stereo unspecified) | -1 | 5 | -10 | 2759 | 0
CCc1ccc(C(=O)NCc2cccs2)s1 | -2 | -12 | -2 | 11231 | 1
CCN1/C(=C/c2ccc3cc(C)ccc3[n+]2CC)Sc2ccccc21 | 22 | 43 | -28 | 6257 | 78*
COc1cccc2cc(C(=O)NC(C)C3CCCO3)c(=O)oc12 (stereo unspecified) | -4 | -4 | -4 | 16163* | -1
Nc1nnnn1/N=C/c1ccccn1 | -7 | nt | 9 | 21208* | 5
Cc1coc(C)c1C(=O)NCc1ccc(-c2ccccc2)o1 | nt | -3 | nt | nt | nt
Cc1ccc(NC(=O)COc2ccccc2CNC(C)(C)CC(C)(C)C)cc1 | -16 | -2 | -2 | 16482* | -2
CCOC(=O)C1CCN(C(=O)c2sc3ncnc(N4CCC(C)CC4)c3c2C)CC1 | -2 | -3 | 2 | 16307* | ?
COCCN1CCC(CNS(=O)(=O)c2cc(Cl)ccc2C)CC1 | nt | -4 | nt | nt | nt
COc1ccc(Cl)cc1NC(=O)N1CCOCC1 | nt | -8 | nt | nt | nt
CCOC(=O)N1CCN(C(=O)c2ccccc2NC(=O)c2ccc(OC)cc2)CC1 | -4 | -7 | -4 | 23728* | -2
COc1ccc(CCN2C(=O)C3C4C=CC(C3C2=O)C2C(=O)N(CCc3ccc(OC)c(OC)c3)C(=O)C42)cc1OC (stereo unspecified) | -5 | 2 | 2 | 19991* | 2

Source: PubChem BioAssay (several laboratories)
